The values that follow come from PubChem BioAssay (NCI).

Compounds without any hit were thinned out: in the full panel of roughly 79,000, 15% have a hit. Values without a mark were called inactive. The source made the active and inactive calls. Rule as the data show it: active = growth inhibition above about 70%; inactive = the rest.

Assay [1] is described as follows: NCI Yeast Anticancer Drug Screen. Data for the rad50 strain (AID 155).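 Also: 0% = growth of vehicle-only cultures of the same strain.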 The following applies: S. cerevisiae rad50 strain growth inhibition, active compounds read high. Summed up:
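Genetically altered yeast (DNA repair pathway); compound treatment; growth inhibition vs vehicle ctrl.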

Assay [2] can be described thus: NCI Yeast Anticancer Drug Screen. Data for the mec2-1 strain (AID 157). Particulars: S. cerevisiae mec2-1 strain, active compounds read high. Summed up: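 Readout is yeast growth inhibition, normalised to vehicle-treated controls, in the mec2-1 strain exposed to compound.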
Assay [3] can be described thus: NCI Yeast Anticancer Drug Screen. Data for the sgs1 mgt1 strain (AID 161).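 Also: 0% = growth of cultures given vehicle only.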 Particulars: S. cerevisiae sgs1 mgt1 strain, active compounds read high. Summed up:
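Percent growth inhibition was derived by comparing compound-exposed mutant yeast with vehicle-exposed cultures. The strain carries alterations in DNA damage repair.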

A short description of assay [4]: NCI Yeast Anticancer Drug Screen. Data for the cln2 rad14 strain (AID 165).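 Also: 0% = growth equal to vehicle treated cultures.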 Particulars: S. cerevisiae cln2 rad14 strain, active compounds read high. Put shortly:
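Relative to vehicle controls, growth inhibition of compound-treated cln2 rad14 yeast was recorded.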

Assay [5] is described as follows: NCI Yeast Anticancer Drug Screen. Data for the bub3 strain (AID 167). The following applies: S. cerevisiae bub3 mutant strain, active compounds read high. Summed up:
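Yeast carrying a defined mutation is treated with each compound, and growth is compared with that of vehicle-exposed cells to give inhibition.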

The nature of assay [6]: NCI Yeast Anticancer Drug Screen. Data for the mlh1 rad18 strain (AID 175). The following applies: S. cerevisiae mlh1 rad18 strain growth inhibition, active compounds read high. Put shortly:
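Test agents were incubated with a yeast strain of defined genotype (DNA damage repair defect). Inhibition of growth was derived by comparison with vehicle-exposed cultures.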

The mark [7] stands for this setting: at 5.0 µM (retest, dose inferred, filed as 0.5).
[8] abbreviates: at 50.0 µM (retest, dose inferred, filed as 5.0).

With `CCN(CC)CCOc1ccc(-c2cc(-c3ccccc3)nc(N)n2)cc1`, the growth inhibition in assay [1] (setting [7]) was 49%; in assay [1] (setting [8]), 98% (active); in assay [1] (at 50.0 µM), 76.5% (active); in assay [2] (setting [7]), 58%; in assay [2] (setting [8]), 99% (active); in assay [2] (at 50.0 µM), 79.5% (active). Moreover, the growth inhibition in assay [3] (setting [7]) is 44%; in assay [3] (setting [8]), 91% (active); in assay [3] (at 50.0 µM), 85.2% (active); in assay [4] (setting [7]), 73% (active); in assay [4] (setting [8]), 93% (active); in assay [4] (at 50.0 µM), 59.3%. Also, the growth inhibition was 58% in assay [5] (setting [7]); 92% (active) in assay [5] (setting [8]); 81.3% (active) in assay [5] (at 50.0 µM); 55% in assay [6] (setting [7]); 99% (active) in assay [6] (setting [8]); 77.8% (active) in assay [6] (at 50.0 µM).

As for `O=c1ccc2nc3ccccc3sc-2c1`, the growth inhibition is -13% in assay [1] (setting [7]); 98% (active) in assay [1] (setting [8]); 95.4% (active) in assay [1] (at 50.0 µM); 22% in assay [2] (setting [7]); 98% (active) in assay [2] (setting [8]); 8.1% in assay [2] (at 50.0 µM). Moreover, the growth inhibition in assay [3] (setting [7]) is 5%; in assay [3] (setting [8]), 98% (active); in assay [3] (at 50.0 µM), 76.8% (active); in assay [4] (setting [7]), -6%; in assay [4] (setting [8]), 98% (active); in assay [4] (at 50.0 µM), 49.8%. The growth inhibition was 7% in assay [5] (setting [7]); 98% (active) in assay [5] (setting [8]); 92.1% (active) in assay [5] (at 50.0 µM); 4% in assay [6] (setting [7]); 98% (active) in assay [6] (setting [8]); 95.5% (active) in assay [6] (at 50.0 µM).

In the case of `Cc1cc(C)c(Cc2ccccc2O)cc1Cc1ccccc1O`, the growth inhibition in assay [1] (setting [7]) was 33%; in assay [1] (setting [8]), 47%; in assay [1] (at 50.0 µM), 90.5% (active); in assay [2] (setting [7]), 35%; in assay [2] (setting [8]), 46%; in assay [2] (at 50.0 µM), 91.7% (active). Further, the growth inhibition in assay [3] (setting [7]) was 80% (active); in assay [3] (setting [8]), 97% (active); in assay [3] (at 50.0 µM), 92.5% (active); in assay [4] (setting [7]), 65%; in assay [4] (setting [8]), 99% (active); in assay [4] (at 50.0 µM), 90.7% (active). For the same molecule, the growth inhibition was 87% (active) in assay [5] (setting [7]); 98% (active) in assay [5] (setting [8]); 90.1% (active) in assay [5] (at 50.0 µM); 34% in assay [6] (setting [7]); 38% in assay [6] (setting [8]); 89.7% (active) in assay [6] (at 50.0 µM).

`Cc1cc(OCCl)ccc1[N+](=O)[O-]`: the growth inhibition in assay [1] (setting [7]) is -2%; in assay [1] (setting [8]), 26%; in assay [1] (at 50.0 µM), 30.4%; in assay [2] (setting [7]), -2%; in assay [2] (setting [8]) it was 32%; in assay [2] (at 50.0 µM) it was 25.6%. The growth inhibition in assay [3] (setting [7]) was -16%; in assay [3] (setting [8]), 67%; in assay [3] (at 50.0 µM) it was 39.1%; in assay [4] (setting [7]) it was -1%; in assay [4] (setting [8]) it was 55%; in assay [4] (at 50.0 µM), 15.6%. The growth inhibition in assay [5] (setting [7]) was 15%; in assay [5] (setting [8]), 58%; in assay [5] (at 50.0 µM), 19.9%; in assay [6] (setting [7]), 1%; in assay [6] (setting [8]), 80% (active); in assay [6] (at 50.0 µM), 74.8% (active).

As for `C=Cc1cc(N=Nc2ccc([N+](=O)[O-])cc2)ccc1N(C)C`, the growth inhibition in assay [1] (setting [7]) was 6%; in assay [1] (setting [8]) it was 12%; in assay [1] (at 50.0 µM), 48%; in assay [2] (setting [7]), -1%; in assay [2] (setting [8]) it was -2%; in assay [2] (at 50.0 µM), 4.2%. Also, the growth inhibition in assay [3] (setting [7]) is 3%; in assay [3] (setting [8]), 25%; in assay [3] (at 50.0 µM), 4.6%; in assay [4] (setting [7]) it was -2%; in assay [4] (setting [8]) it was -15%; in assay [4] (at 50.0 µM) it was -25.9%. Moreover, the growth inhibition is 2% in assay [5] (setting [7]); 6% in assay [5] (setting [8]); 2.55% in assay [5] (at 50.0 µM); -9% in assay [6] (setting [7]); -12% in assay [6] (setting [8]); 47.7% in assay [6] (at 50.0 µM).

As to `O=C1OC(OCC#CCOC2OC(=O)C(Cl)=C2Cl)C(Cl)=C1Cl` (stereo not given), the growth inhibition in assay [1] (setting [7]) is 37%; in assay [1] (setting [8]), 99% (active); in assay [1] (at 50.0 µM) it was 99.4% (active); in assay [2] (setting [7]) it was 28%; in assay [2] (setting [8]), 99% (active); in assay [2] (at 50.0 µM) it was 99.7% (active). In addition, the growth inhibition in assay [3] (setting [7]) is 46%; in assay [3] (setting [8]), 100% (active); in assay [3] (at 50.0 µM), 99.3% (active); in assay [4] (setting [7]), 28%; in assay [4] (setting [8]), 99% (active); in assay [4] (at 50.0 µM) it was 97.8% (active). The growth inhibition in assay [5] (setting [7]) was 26%; in assay [5] (setting [8]), 99% (active); in assay [5] (at 50.0 µM), 98.3% (active); in assay [6] (setting [7]) it was 46%; in assay [6] (setting [8]), 99% (active); in assay [6] (at 50.0 µM), 99.5% (active).

As for `CN1C(C)(C)CC(O)(C#N)CC1(C)C`, the growth inhibition in assay [1] (setting [7]) was 4%; in assay [1] (setting [8]), 99% (active); in assay [1] (at 50.0 µM) it was 98.6% (active); in assay [2] (setting [7]), 2%; in assay [2] (setting [8]), 99% (active); in assay [2] (at 50.0 µM), 99.7% (active). Further, the growth inhibition in assay [3] (setting [7]) is 1%; in assay [3] (setting [8]), 99% (active); in assay [3] (at 50.0 µM) it was 99.3% (active); in assay [4] (setting [7]), -6%; in assay [4] (setting [8]) it was 97% (active); in assay [4] (at 50.0 µM), 99.2% (active). For the same molecule, the growth inhibition in assay [5] (setting [7]) is -7%; in assay [5] (setting [8]) it was 99% (active); in assay [5] (at 50.0 µM) it was 99.5% (active); in assay [6] (setting [7]), 12%; in assay [6] (setting [8]), 99% (active); in assay [6] (at 50.0 µM) it was 99.4% (active).

As for `CC(C)(CC#N)c1cc(CC(C)(C)c2cc(CC(C)(C)c3cc(CC(C)(C)C4(C)OCCO4)no3)no2)no1`, the growth inhibition in assay [1] (setting [7]) was -2%; in assay [1] (setting [8]) it was 2%; in assay [1] (at 50.0 µM), 16.8%; in assay [2] (setting [7]), -4%; in assay [2] (setting [8]) it was -2%; in assay [2] (at 50.0 µM) it was 2.6%. Moreover, the growth inhibition in assay [3] (setting [7]) was -2%; in assay [3] (setting [8]), 6%; in assay [3] (at 50.0 µM), -17.4%; in assay [4] (setting [7]), 1%; in assay [4] (setting [8]), -4%; in assay [4] (at 50.0 µM), 0.5%. Moreover, the growth inhibition in assay [5] (setting [7]) was -3%; in assay [5] (setting [8]), 0%; in assay [5] (at 50.0 µM), -1.9%; in assay [6] (setting [7]), -2%; in assay [6] (setting [8]), -8%; in assay [6] (at 50.0 µM), 12.8%.

On to `Cc1[nH]n(C(N)=S)c(=O)c1N=Nc1ccc([N+](=O)[O-])cc1`, for which the growth inhibition in assay [1] (setting [7]) is -19%; in assay [1] (setting [8]), 35%; in assay [1] (at 50.0 µM), 91.5% (active); in assay [2] (setting [7]), -4%; in assay [2] (setting [8]), 27%; in assay [2] (at 50.0 µM) it was 51.2%. Also, the growth inhibition is -4% in assay [3] (setting [7]); 66% in assay [3] (setting [8]); 88.2% (active) in assay [3] (at 50.0 µM); -13% in assay [4] (setting [7]); 33% in assay [4] (setting [8]); 7.5% in assay [4] (at 50.0 µM). Further, the growth inhibition is -12% in assay [5] (setting [7]); 54% in assay [5] (setting [8]); 51.8% in assay [5] (at 50.0 µM); -6% in assay [6] (setting [7]); 48% in assay [6] (setting [8]); 93.4% (active) in assay [6] (at 50.0 µM).

`CCCN(Cc1ccccc1)S(=O)(=O)c1ccc(C)cc1`: the growth inhibition is -4% in assay [1] (setting [7]); 95% (active) in assay [1] (setting [8]); -14.1% in assay [1] (at 50.0 µM); -4% in assay [2] (setting [7]); 97% (active) in assay [2] (setting [8]); -3.65% in assay [2] (at 50.0 µM). In addition, the growth inhibition in assay [3] (setting [7]) was -5%; in assay [3] (setting [8]), 95% (active); in assay [3] (at 50.0 µM), 16%; in assay [4] (setting [7]) it was -6%; in assay [4] (setting [8]), 93% (active); in assay [4] (at 50.0 µM), -19.5%. Moreover, the growth inhibition in assay [5] (setting [7]) is 7%; in assay [5] (setting [8]), 96% (active); in assay [5] (at 50.0 µM) it was 63.7%; in assay [6] (setting [7]), -5%; in assay [6] (setting [8]), 96% (active); in assay [6] (at 50.0 µM), -7.75%.
